Laboratory results: PubChem BioAssay AID430 (Sanford-Burnham Center for Chemical Genomics, 2006)
The whole screen tested about 63,000 compounds, of which about 1,100 (1.7%) were called active. The entries come from a sample that favours actives as a whole. Results with a measured potency or affinity are listed apart. Values without a mark were called inactive. No stated cut-off is given here; in the data, active means cytotoxicity above about 50%; inactive means the rest.

Test: HPDE-C7 pancreatic duct cell viability loss – fluorescence, HTS (AID 430);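 further: cells exposed to compound for 48 hours before viability readout; 0% = vehicle and 100% = reference cytotoxic drug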
Details: HPDE-C7 pancreatic duct cells viability, at 10 µM, active compounds read high
With CCOC(=O)c1sc(NC(=O)c2cccs2)cc1C the cytotoxicity was -16.1%. Compound O=C(NCC1(N2CCOCC2)CCCCC1)c1ccc(Cl)c(S(=O)(=O)NCc2ccco2)c1 has a cytotoxicity of -1.6%. Cc1ccc(-c2cc(-c3ccc(F)cc3)nc(N)c2C#N)o1 gave a cytotoxicity of 20.1%. In the case of Oc1ccc(Nc2nc(-c3ccc(O)cc3)cs2)cc1, the cytotoxicity is reported as 78.4% (active). With Cc1cc(C)c2[nH]c(=O)c(CN(Cc3ccco3)C(=O)C3CCCO3)cc2c1 (centres undefined) the cytotoxicity was -9.6%. Cc1cccc(NC(=O)Cn2c(C)c(C#N)c3ccccc32)c1C gave a cytotoxicity of -4.9%. O=C(Cn1cnc2ccccc2c1=O)OCC(=O)c1ccc2c(c1)OCCO2 showed a cytotoxicity of 3%. With CO[C@H]1C[C@@H]2CC[C@@H](C)[C@@](O)(O2)C(=O)C(=O)N2CCCC[C@H]2C(=O)O[C@H]([C@H](C)C[C@@H]2CC[C@@H](O)[C@H](OC)C2)CC(=O)[C@H](C)C=C(C)[C@@H](O)[C@@H](OC)C(=O)[C@H](C)C[C@H](C)C=CC=CC=C1C the cytotoxicity was 81.1% (active). Work on COc1cc(C2=NOC(C(=O)Nc3ccc(C)cc3)C2)cc(OC)c1OC (centres undefined) yielded a cytotoxicity of -9.2%. With COc1cc(C(=O)Nc2cccc(-c3nncn3C)c2)cc(OC)c1OC the cytotoxicity was -13.4%. For Cc1cccc(C)c1NC1=NC(C)(C)N=C(N)N1, the cytotoxicity was 10.8%. Work on CC(=O)N(Cc1cc2ccc(C)c(C)c2n2nnnc12)C1CCCC1 yielded a cytotoxicity of -3.5%. COc1ccc(CC(=O)NCc2ccccc2Cl)cc1S(=O)(=O)N1CCOCC1 showed a cytotoxicity of 1.1%. In the case of CCc1ccc2c(c1)C(C)=CC(C)(C)N2, the cytotoxicity is reported as 3.5%. CC1CCCCN1C(=O)c1cnn2c(C(F)(F)F)cc(-c3ccco3)nc12 (centres undefined) showed a cytotoxicity of -7.7%. Work on CCOC(=O)c1[nH]c(C)c(C(=O)N2CCN(C(=O)c3ccco3)CC2)c1C yielded a cytotoxicity of -21.3%. CCOC(=O)c1ccc(N=c2sc(C(=O)OC)cc(=O)n2CCCN2CCOCC2)cc1 gave a cytotoxicity of -17.7%. For CCOc1ccccc1C1NC(=O)NC(C)=C1C(=O)OC1CCCCC1 (centres undefined), the cytotoxicity was 1.9%. Work on COC(=O)Cc1cc(=O)n2[nH]c(C)nc2n1 yielded a cytotoxicity of -15.9%. CN(C)c1ccc(C(=S)N2CCOCC2)cc1Br gave a cytotoxicity of -13.8%. In the case of COC(=O)/C(=C1/Oc2cc3c(cc2S1)OCO3)C(F)(F)F, the cytotoxicity is reported as -28.2%. With Cc1cccc(-n2nnnc2SCC(=O)c2cc(C)n(CC3CCCO3)c2C)c1 (centres undefined) the cytotoxicity was -31.6%. COc1ccc(C(=O)CSc2nnc(-c3ccccn3)n2Cc2ccco2)cc1 gave a cytotoxicity of -5%. In the case of CCOC(=O)Nc1ccc2c(c1)N(C(=O)CCN1CCOCC1)c1ccccc1S2=O (centres undefined), the cytotoxicity is reported as 85.2% (active). COc1ccc(CNC(=O)C2CC(c3ccc(F)cc3)=NO2)cc1 (centres undefined) showed a cytotoxicity of 1%. For Cc1ccc(N(CC(O)CN(C)C)S(=O)(=O)c2ccccc2)cc1 (centres undefined), the cytotoxicity was 3.3%. With N#Cc1c(-c2ccco2)nc(SCc2ccc(F)cc2)[nH]c1=O the cytotoxicity was 54.3% (active). For CCN(CC)c1ccc2c(C)c(-c3ccc(N)cc3)c(=O)oc2c1, the cytotoxicity was 11%. Cn1c(=O)c2c(ncn2CC(=O)N2CCCc3ccccc32)n(C)c1=O showed a cytotoxicity of -15.8%. For COc1ccccc1N1CCN(C(=O)c2cc3n(n2)C(C(F)(F)F)CC(c2ccco2)N3)CC1 (centres undefined), the cytotoxicity was -21.5%. For C=CCN1C(=O)C(CC(=O)O)SC1=Nc1c(C)n(C)n(-c2ccccc2)c1=O (centres undefined), the cytotoxicity was -3.1%. For CC1CN(c2nc3ccccc3nc2C(C#N)C(=O)NC2CCCCC2)CC(C)O1 (centres undefined), the cytotoxicity was -15.5%. In the case of CCOC(=O)N1CCC(NC(=O)Cn2cc3c(n2)CCC(C)C3)CC1 (centres undefined), the cytotoxicity is reported as 6.2%. Compound Cc1ccc(CS(=O)(=O)CCC(=O)NCCN2CCCCC2C)cc1 (centres undefined) has a cytotoxicity of 7.5%. In the case of CCOC(=O)c1sc(NC(=O)CSc2nnc(-c3ccco3)n2CC)c(C(=O)OCC)c1C, the cytotoxicity is reported as 31.5%. In the case of Cc1ccc(-c2cc(-c3ccccc3Cl)[nH]n2)c(O)c1, the cytotoxicity is reported as 67.3% (active). In the case of O=S(=O)(NCC1CCCO1)c1cccc2nsnc12 (centres undefined), the cytotoxicity is reported as -2.4%. With O=c1oc(-c2cccs2)nc2sc3c(c12)CCCCC3 the cytotoxicity was 52% (active). Cn1cc(C(=O)NC2CCCCC2)c(=O)c2cc(S(=O)(=O)N3CCCC3)ccc21 gave a cytotoxicity of 6.5%. For Cc1cc(C)nc(-n2nc(C)cc2NC(=O)CN2CCc3ccccc3C2)n1, the cytotoxicity was 19.1%. In the case of Cc1ccc(OC(=O)CCC(=O)N2CCc3ccccc32)cc1, the cytotoxicity is reported as 4%. CCCCCn1c(=NC(C)=O)c(C#N)cc2c(=O)n3ccccc3nc21 gave a cytotoxicity of 8.8%. CCCc1cc(=O)[nH]c(SC(CC)C(=O)Nc2ccccc2C#N)n1 (centres undefined) gave a cytotoxicity of -23.8%. O=C(NCc1ccc2c(c1)OCO2)c1cccc(Cl)c1 gave a cytotoxicity of -4.3%. For O=C1c2[nH]nc(-c3ccccc3O)c2C(c2cccc(Cl)c2)N1CC1CCCO1 (centres undefined), the cytotoxicity was 32.4%. OCC1OC(n2nc3ccccc3n2)C(O)C(O)C1O (centres undefined) gave a cytotoxicity of -4.3%. Cc1cc(C(=O)Nc2ccc(S(=O)(=O)N3CCCC3)cc2)cs1 gave a cytotoxicity of -11.4%. Compound O=c1[nH]c(Cc2ccccc2)nc2c1oc1ccccc12 has a cytotoxicity of -7.5%. For Cc1cccc2sc(NC(=O)CNS(=O)(=O)c3ccc(Br)s3)nc12, the cytotoxicity was 1.3%. COCCNC(=O)c1c(N)n(-c2cccc(C)c2)c2nc3ccccc3nc12 showed a cytotoxicity of 9.2%. For CCOc1ccc(NC(=O)c2oc3ccccc3c2NC(=O)C(C)C)cc1, the cytotoxicity was 11.9%. CCc1nnc(NC(=O)c2cnccn2)s1 gave a cytotoxicity of -17.9%. For CCCOc1ccccc1C1CC(=O)Nc2cc3c(cc21)OCCO3 (centres undefined), the cytotoxicity was 63% (active). COc1ccccc1N1CCN(Cc2cccc(OC)c2OC)CC1 showed a cytotoxicity of 3.3%. Compound c1ccc2c(c1)CCN(c1ncnc3nc[nH]c13)C2 has a cytotoxicity of -4.2%. Cc1ccc(S(=O)(=O)c2c(N)n(/N=C/c3ccco3)c3nc4ccccc4nc23)cc1C showed a cytotoxicity of 11.7%. With CCOC(=O)CCc1nn(C)c(=O)c2ccccc12 the cytotoxicity was -11.1%. CC(C)CNc1nc(Oc2ccc(=O)n(C)n2)nc(N2CCOCC2)n1 showed a cytotoxicity of -7.6%. For O=C(NCc1ccc(Cl)c(Cl)c1)c1ccco1, the cytotoxicity was -4.6%. Work on Cc1ccc(C)c(C(=O)CSc2n[nH]c(C(C)C)n2)c1 yielded a cytotoxicity of -7.1%. In the case of COc1cccc(Oc2cnc(N)nc2-c2ccc(OC)cc2O)c1, the cytotoxicity is reported as 52% (active). CCOC(=O)c1ccc(-n2c(=O)[nH]c3ccccc3c2=O)cc1 gave a cytotoxicity of -12.3%. In the case of COc1ccc(C(=O)OC(C)CN2CCOCC2)cc1OC (centres undefined), the cytotoxicity is reported as -1.4%. In the case of COc1ccc(-c2nnc(NC(=O)c3ccc(S(=O)(=O)N4CCCc5ccccc54)cc3)o2)cc1, the cytotoxicity is reported as 53.1% (active). In the case of Cc1ccc2oc(-c3ccc(NC(=O)c4ccc5c(c4)OCO5)cc3)nc2c1, the cytotoxicity is reported as 71.1% (active). In the case of Cc1cc(-c2nnc3sc(C4CCCCC4)nn23)n[nH]1, the cytotoxicity is reported as 4.3%. In the case of COc1cccc2sc(Nc3nc(-c4ccccn4)cs3)nc12, the cytotoxicity is reported as 65.7% (active). In the case of CC(=O)C1=C(C)N=c2s/c(=C/c3ccc4c(c3)OCO4)c(=O)n2C1c1ccc(N(C)C)cc1 (centres undefined), the cytotoxicity is reported as -3.5%. Work on CCOC(=O)N1CCN(C(=O)c2cc3sccc3n2C)CC1 yielded a cytotoxicity of -9.1%. With CCc1nc(Nc2ccncc2)c2oc3ccccc3c2n1 the cytotoxicity was 67.4% (active). Compound NC1=NC2(CCCCC2)n2c(nc3ccccc32)N1 has a cytotoxicity of 11.9%. With CC1=C(C(=O)Nc2ccccc2)C(c2ccco2)C(C#N)=C(SCc2ccccc2)N1 (centres undefined) the cytotoxicity was 63.1% (active). Work on O=C(O)c1cc(C(=O)O)c(-c2ccccc2)c(C(=O)O)c1 yielded a cytotoxicity of -22.6%. COc1ccc(Cn2c(C)ccc2C)cc1 gave a cytotoxicity of -2%. For Cc1ccc(-c2noc(CCC(=O)NCCCN3CCN(c4ccc(F)cc4)CC3)n2)cc1, the cytotoxicity was -1.5%. In the case of O=C(Nc1nnc(C2CC2)o1)c1ccc(S(=O)(=O)N2CCCc3ccccc32)cc1, the cytotoxicity is reported as 73.6% (active). With Cc1nc(CNS(=O)(=O)c2ccc3c(c2)OCCO3)cs1 the cytotoxicity was -11.4%. COc1ccc(OC)c(S(=O)(=O)Nc2cc(OC)c(Cl)cc2OC)c1 showed a cytotoxicity of 5.6%. O=C(Oc1ccc(Br)cc1)C1CC(=O)N(c2ccc(F)cc2)C1 (centres undefined) gave a cytotoxicity of -2.4%. With COCc1nnc(NC(=O)c2ccc(S(=O)(=O)N(C)c3ccccc3)cc2)o1 the cytotoxicity was 42.1%. Cc1ccccc1S(=O)(=O)Cc1ccc(C(=O)N2CCN(c3ccc(F)cc3)CC2)o1 showed a cytotoxicity of -10%. In the case of N#Cc1c(-c2ccco2)nc(SCC(=O)Nc2cccc(Cl)c2)[nH]c1=O, the cytotoxicity is reported as 19%. O=C(Nc1nc2c(s1)COc1ccccc1-2)c1cccs1 showed a cytotoxicity of 9.6%. For Cc1ccc(-c2cc(-c3ccc(Cl)cc3)c(C#N)c(N)n2)o1, the cytotoxicity was 64.4% (active). In the case of COc1ccc(CN2CN(C(C)C)CSC2=S)cc1, the cytotoxicity is reported as 50.5% (active). With O=C(O)c1ccc(NS(=O)(=O)c2ccc3c(c2)OCCO3)cc1 the cytotoxicity was 0.3%. Work on COCCn1nnnc1C(c1ccc(OC)cc1)N1CCC(C)CC1 (centres undefined) yielded a cytotoxicity of -5.9%. O=C1NC(NS(=O)(=O)c2ccccc2)(C(F)(F)F)C(=O)N1Cc1cccnc1 (centres undefined) gave a cytotoxicity of -8.4%. In the case of CCCCNC(=O)Nc1cc(C(F)(F)F)c[nH]c1=O, the cytotoxicity is reported as 4.6%. In the case of Cc1cc(=O)c2ccccc2[nH]1, the cytotoxicity is reported as -8.3%. With O=C1C(=O)N(Cc2ccco2)C(c2cccc(Cl)c2)/C1=C(\O)c1ccc2c(c1)OCCO2 (centres undefined) the cytotoxicity was 3.5%. Work on CCn1c(C(C)NC(=O)c2ccc(OC)c(OC)c2)nc2ccccc21 (centres undefined) yielded a cytotoxicity of 5.7%. In the case of CN1CCN(CCCN2c3ccccc3Sc3ccc(Cl)cc32)CC1, the cytotoxicity is reported as 75% (active). N#Cc1nc(-c2ccc(OCc3ccccc3)cc2)oc1NCCN1CCOCC1 gave a cytotoxicity of -1%. In the case of Cc1ccccc1NC(=O)c1nc[nH]c1C(=O)NCc1ccccc1, the cytotoxicity is reported as -22.2%. For Cc1cc(C)cc(N2CCCn3c2nc2c3c(=O)n(CC(=O)OCc3ccccc3)c(=O)n2C)c1, the cytotoxicity was 26.4%. Work on COc1ccc(OC)c(C2CC(=O)c3c([nH]c(C(=O)OCC4CCCO4)c3C)C2)c1 (centres undefined) yielded a cytotoxicity of 8.2%. In the case of Cc1[nH]c2ccc(-c3nnc(SCC(=O)c4ccccc4F)o3)cc2c1C, the cytotoxicity is reported as 66.4% (active). In the case of COc1ccccc1CN1C(=O)[C@@H]2C(CCC(N)=O)NC3(C(=O)Nc4c3ccc(Cl)c4C)[C@@H]2C1=O (some centres undefined), the cytotoxicity is reported as -5.3%.
